Activity calls are given as the source filed them. No stated cut-off is given here; in the data, active means activation above about 85%; inactive means the rest.
The molecules below were run against Peroxisome proliferator-activated receptor gamma (Homo sapiens) (UniProt P37231) (assay: PPARg partial agonist activation, primary screen, cell-based, luciferase reporter, luminescence (AID 504452;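 further: Cos-1 cells carrying PPARgamma and a response element luciferase reporter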)). Settings: at 5 µM, stronger effect = higher value; activation (% of full agonist control): measured here: relative to full agonist control.
Chain of Peroxisome proliferator-activated receptor gamma (Homo sapiens) (P37231 whole entry, looked up): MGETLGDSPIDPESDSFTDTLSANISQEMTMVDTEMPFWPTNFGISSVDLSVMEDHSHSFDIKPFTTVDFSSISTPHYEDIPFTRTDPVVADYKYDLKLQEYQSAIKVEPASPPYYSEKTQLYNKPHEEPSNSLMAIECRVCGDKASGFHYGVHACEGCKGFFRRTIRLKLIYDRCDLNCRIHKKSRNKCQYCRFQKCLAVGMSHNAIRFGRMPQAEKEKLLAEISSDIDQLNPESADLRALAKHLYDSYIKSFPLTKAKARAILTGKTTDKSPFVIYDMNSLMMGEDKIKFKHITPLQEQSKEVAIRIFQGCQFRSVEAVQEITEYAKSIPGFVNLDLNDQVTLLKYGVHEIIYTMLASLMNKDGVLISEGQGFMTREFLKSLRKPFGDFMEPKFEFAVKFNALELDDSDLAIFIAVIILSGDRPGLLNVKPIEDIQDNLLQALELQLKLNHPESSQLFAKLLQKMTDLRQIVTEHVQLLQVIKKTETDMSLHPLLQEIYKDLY

SMILES | activation (% of full agonist control) | activation (% of partial agonist control)
COc1ccc(N2CCN(C(=O)CNC(=O)Cn3c(C)cc4ccccc4c3=O)CC2)cc1 | 33.3% | 73.7% (inactive)
O=c1[nH]c2cc3c(cc2cc1CN(CCN1CCOCC1)C(=S)NCC1CCCO1)OCO3 (centres undefined) | 26.6% | 59% (inactive)
CCOC(=O)c1c(C)[nH]c(C(=O)Cn2c(=O)c3c(ncn3CC)n(Cc3ccccc3)c2=O)c1C | 29.8% | 66% (inactive)
CC(Oc1ccc(F)cc1)C(=O)Nc1ccc(N2CCOCC2)cc1N1CCOCC1 (centres undefined) | 31.2% | 69.2% (inactive)
COc1ccc(NC(=O)C(=O)c2cn(CC(=O)N3CCCC3)c3ccccc23)c(OC)c1 | 32.9% | 72.7% (inactive)
CCn1cc(C(=O)N2CCN(c3ccc(OC)cc3)CC2)c2cc(OC)c(OC)cc2c1=O | 27.6% | 61% (inactive)
COC(=O)c1sc(N2C(=O)C(O)=C(C(=O)c3ccc(C)o3)C2c2ccc(F)cc2)nc1C (centres undefined) | 29.9% | 66.2% (inactive)
O=C(Nc1ccccc1F)C(=O)c1cn(CC(=O)N2CCCCC2)c2ccccc12 | 34.4% | 76.1% (inactive)
COc1ccc(-c2cc(C(=O)NC(C)c3ccccn3)c3ccccc3n2)cc1OC (centres undefined) | 40.7% | 90.2% (active)
COc1ccc(C)c2sc(N(CCCN(C)C)C(=O)CS(=O)(=O)c3ccc(F)cc3)nc12 | 31.2% | 69.1% (inactive)
Cc1ccccc1NC(=O)CC1C(=O)Nc2ccccc2N1CC(=O)N(C)C1CCS(=O)(=O)C1 (centres undefined) | 47% | 104% (active)
Cc1ccc(C)c(/C(O)=C2/C(=O)C(=O)N(CCN3CCOCC3)C2c2ccc(C)o2)c1 (centres undefined) | 9.22% | 20.4% (inactive)
O=C(Cc1ccccc1)n1nc(-c2ccco2)nc1SCc1ccccc1 | 37% | 81.8% (inactive)
O=C1C2CCCN2c2ccc(S(=O)(=O)N3CCOCC3)cc2N1Cc1cccc(C(F)(F)F)c1 (centres undefined) | 32.4% | 71.8% (inactive)
COc1cc(CN2CCCC(N3CCN(c4ccc(F)cc4)CC3)C2)ccc1F (centres undefined) | 31.2% | 69% (inactive)
O=S(=O)(NCC(c1ccc2c(c1)OCO2)N1CCOCC1)c1ccc(F)cc1 (centres undefined) | 35.4% | 78.4% (inactive)

SMILES | activation (% of full agonist control) | activation (% of partial agonist control)
Cc1ccc(C(=O)N2NC(c3ccccc3F)C3C(=O)N(c4cccc(C)c4)C(=O)C32)cc1 (centres undefined) | 33.4% | 73.8% (inactive)
Cc1ccc(-n2ncc3c(=O)[nH]c(SCC(=O)N4CCCc5ccccc54)nc32)cc1 | 36.4% | 80.5% (inactive)
O=C(c1ccc(F)cc1)c1cn(Cc2ccc(F)cc2)c2cc3c(cc2c1=O)OCCO3 | 37.8% | 83.8% (inactive)
Cc1ccc2nc(N3C(=O)C(O)=C(C(=O)c4ccco4)C3c3cccc(O)c3)sc2c1 (centres undefined) | 46.7% | 103% (active)
COc1ccc(CN(Cc2ccccn2)C(=O)CN2C(=O)C(C)Oc3ccccc32)cc1 (centres undefined) | 38.6% | 85.4% (active)
O=S(=O)(NCC(c1ccco1)N1CCc2ccccc2C1)c1ccc(F)cc1 (centres undefined) | 29.9% | 66.1% (inactive)
N#C/C(=C\c1ccc(OCCN2CCOCC2)cc1)C(=O)Nc1ccc(S(N)(=O)=O)cc1 | 36.8% | 81.4% (inactive)
CC(Oc1cccc(Cl)c1)C(=O)Nc1ccc(N2CCOCC2)cc1N1CCOCC1 (centres undefined) | 33.2% | 73.5% (inactive)
Cc1[nH][nH]c(=O)c1C(c1c(C)[nH][nH]c1=O)c1cn(Cc2ccc(Cl)c(Cl)c2)c2ccccc12 | 35.5% | 78.5% (inactive)
CC(=O)c1ccc(N2CCN(C(=O)C3CCCN(S(=O)(=O)c4cnc[nH]4)C3)CC2)cc1 (centres undefined) | 25.1% | 55.5% (inactive)
O=c1c([N+](=O)[O-])c(NCCN2CCCCCC2)c2ccccc2n1-c1ccccc1 | 15.8% | 34.9% (inactive)
CCN(C(=O)CSc1nnc(-c2ccc(F)cc2)c2ccccc12)C1CCS(=O)(=O)C1 (centres undefined) | 34.5% | 76.4% (inactive)
O=C(CSc1nnc(Cc2cc(=O)[nH]c(=O)[nH]2)n1-c1ccc(Cl)cc1)N1CCc2ccccc21 | 46.6% | 103% (active)
COc1ccccc1N1C(=O)C2C(C(=O)c3ccccc3)=NN(c3ccc(C)cc3)C2C1=O (centres undefined) | 47.8% | 106% (active)
COc1ccc2c(c1)c(=O)c(C(=O)c1ccc(Cl)cc1)cn2CC(=O)Nc1ccc(F)cc1 | 32% | 70.9% (inactive)
CCOc1cc(C2C(C(=O)OC)=CN(Cc3ccc(Cl)cc3)C=C2C(=O)OC)ccc1O | 37.6% | 83.2% (inactive)
